Only some compounds are listed: those with a hit (about 2.5% of all), similar ones and a draw of the others.
14-3-3 Bad PPI: disrupts binding of bovine 14-3-3 zeta to phospho-Bad peptide; P63103; TR-FRET 14-3-3zeta/Dy647-pBad peptide displacement, 1 h; inhibition, % at 21.7 µM; 220,000 compounds, 0.71% hits; AID 781;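 active = inhibition above about 70%, limit read from the data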;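 note: 0% = full 14-3-3 plus peptide FRET controls and 100% = background without 14-3-3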
Mcl1-Noxa inh: Mcl-1/Noxa interaction inhibition. Q07820. TR-FRET Mcl-1/Noxa peptide binding, 2 h. inhibition, % at 21.7 µM. 220,000 compounds, 1.5% hits. AID 1022;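 active = compounds that cut the protein-peptide binding signal by more than 50% relative to plate controls in a single-dose test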;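 note: His-tagged Mcl-1 with rhodamine Noxa BH3 peptide and terbium anti-His antibody; 0% = Mcl-1 plus Noxa peptide wells and 100% = peptide-only wells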
Target sequence (Q07820 whole entry, looked up): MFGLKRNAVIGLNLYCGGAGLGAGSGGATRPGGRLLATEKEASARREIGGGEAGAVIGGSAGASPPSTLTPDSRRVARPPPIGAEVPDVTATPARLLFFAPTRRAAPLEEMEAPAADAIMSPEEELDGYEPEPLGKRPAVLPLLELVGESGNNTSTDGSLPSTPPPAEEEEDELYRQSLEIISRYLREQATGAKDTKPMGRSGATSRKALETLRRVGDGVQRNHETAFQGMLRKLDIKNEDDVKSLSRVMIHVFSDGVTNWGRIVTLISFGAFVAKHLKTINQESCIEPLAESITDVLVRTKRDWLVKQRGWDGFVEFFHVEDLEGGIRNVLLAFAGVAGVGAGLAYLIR
Mcl1 Bid PPI: Mcl-1/Bid interaction inhibition. Q07820. TR-FRET Mcl-1/Bid-Dy647 peptide binding, 1536-well. inhibition, % at 21.7 µM. 220,000 compounds, 0.97% hits. AID 1021;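 active = compounds that cut the binding signal by more than half at the single screening dose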;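 note: His-tagged Mcl-1 with europium anti-His antibody binding Bid BH3 peptide; 0% = Mcl-1 plus peptide wells and 100% = peptide-only wells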
MCL1-BIM inh: inhibitors of human MCL1 binding to BIM-BH3 peptide; GST-MCL1 / FITC-Bim-BH3 fluorescence polarization; inhibition, % at 10.9 µM; 320,000 compounds, 0.68% hits;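 active = inhibition above the mean inhibition of all tested compounds plus 3 SD, set per campaign, cut at about 40% in these data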;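 note: 0% = DMSO wells and 100% = unlabeled Bim-BH3 peptide control; higher means more loss of mP so more displacement of Bim peptide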
Mcl-1 Bim block: human Bim-Mcl-1 interaction inhibition; Q07820; Bead-based flow cytometry, Bim peptide-Mcl-1 binding; inhibition, % at 10 µM; 190,000 compounds, 0.1% hits; in the data active = inhibition above about 40%;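 note: 0% = no compound tracer wells and 100% = peptide blocker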
Active calls of the source: *; nt = no result given; [ ] = another dose, or the depositor's remark.

SMILES | 14-3-3 Bad PPI | Mcl1-Noxa inh | Mcl1 Bid PPI | MCL1-BIM inh | Mcl-1 Bim block
Cc1ccc(NC(=O)CN2C(=O)S/C(=C\c3cccn3-c3cccc(C(=O)O)c3)C2=O)c(C)c1 | 1 | 93* | 45 | 1 | 4
C=CCc1cc(C)ccc1OCCn1ccnc1 | 72* | 2 | 9 | 5 | 6
CCCCC(O)(CCCC)C(=O)NN(C(=O)OCC)c1ccccc1 | 3 | 7 | 1 | 1 | -2
Cn1ccnc1C(=O)c1ccc(N)cc1 | nt | nt | nt | 6 | nt
COc1ccc(CNc2ccccc2SC)cc1OC | 74* | 34 | 32 | 4 | -1
C=CCn1c(O)c(N=NC(=O)CNC(=O)/C=C/c2ccc(OC)cc2)c2ccccc21 | 1 | 7 | 96* | 5 | nt
CCCN(CC(=O)Nc1ccccc1C)C(=O)c1ccc(-c2ccc(C(C)=O)cc2)o1 | nt | nt | nt | -2 | nt
O=C(Cc1ccccc1)Nc1scc(-c2ccccc2)c1C(=O)N1CCOCC1 | -5 | 20 | 86* | -17 | 0
Oc1ccc(/C=N/N=C/c2ccc(O)c(O)c2)cc1O | nt | nt | nt | 40 | nt
COc1cc(/C=N/NC(=O)c2cccc([N+](=O)[O-])c2)cc(OC)c1O | 8 | 67* | -30 | 20 | -6
Cc1cc(NC(=O)/C=C/c2ccccc2Cl)n(-c2nc3ccccc3[nH]2)n1 | 24 | -19 | 66* | 1 | 0
O=C(CSc1nc2ncc(Br)cc2[nH]1)c1cccc([N+](=O)[O-])c1 | -10 | 64* | -81 | -8 | -2
C/C(=N\NC(=O)c1cccc(O)c1)c1cccc(NC(=O)c2ccc(F)cc2)c1 | nt | nt | nt | 4 | nt
COC(=O)c1ccc(/C=C(\C#N)c2nc3ccccc3s2)cc1 | 41 | 59* | 59* | -67 | 0
CCOc1ccc(/C=C2/SC(=O)NC2=S)cc1 | 1 | 29 | -15 | 50* | -4
Cn1c(-c2ccc(F)cc2)cnc1NCc1ccc(C#N)cc1 | 6 | 27 | -1 | 3 | -1
CN1Cc2c(N3CCOCC3)nc(SCCC#N)c(C#N)c2CC1(C)C | -2 | 3 | -21 | 3 | nt
O=C(Nc1ccccc1OC(F)F)c1cc2c(s1)CCC2 | 9 | 21 | -11 | -16 | -3
c1ccc(C2CC(c3cccs3)n3nnnc3N2)cc1 (configuration not stated) | -2 | -2 | -17 | 6 | -1
COc1cc(NS(=O)(=O)c2ccc(NC(=S)NC(=O)/C=C/c3ccc(OC)c(OC)c3)cc2)ncn1 | -11 | 59* | -74 | -6 | -4
CCOc1ccc2oc(C(=O)OCC(=O)N3CCCC(C)C3)c(C)c2c1 (configuration not stated) | nt | nt | nt | 2 | nt
Cn1c(-c2ccc(F)cc2)cnc1NCc1ccc(F)cc1 | 80* | 18 | 4 | -2 | 4
O=C(O)Cc1sc(Nc2ccc(F)cc2)nc1-c1cccs1 | 0 | 53* | -3 | 4 | -3
N#Cc1c(NC(=O)c2ccncc2)sc2c1CCC2 | 14 | 69* | -45 | 30 | 0
COc1ccc(CCNC(=O)c2cc(-c3ccccn3)nc3c(Cl)cccc23)cc1OC | -10 | 8 | -25 | 17 | 88*
SMILES | 14-3-3 Bad PPI | Mcl1-Noxa inh | Mcl1 Bid PPI | MCL1-BIM inh | Mcl-1 Bim block
N#Cc1c(-c2ccco2)cc(-c2ccc(F)cc2)nc1N | nt | 65* | 5 | -10 | 0
Cc1ccc(-c2cc(C(=O)OCC(=O)N(C)C3CCS(=O)(=O)C3)c3ccccc3n2)o1 (configuration not stated) | -2 | 78* | -61 | 22 | 1
O=C(Nc1ccc2c(c1)OCO2)c1cnccn1 | -6 | 2 | -43 | -3 | -1
CCn1cc(CN2CCCC(CO)(Cc3cccc(Cl)c3)C2)cn1 (configuration not stated) | 0 | 3 | -47 | 7 | -1
COc1ccc(/C=N/n2c(-c3cc(C)[nH]n3)n[nH]c2=S)cc1 | -10 | 46 | -170 | -21 | nt
O=C(COc1ccc(S(=O)(=O)N2CCOCC2)cc1Cl)N1CCCC1 | nt | nt | nt | -5 | nt
O=C(/C=C/N1CCOCC1)c1coc2ccccc12 | 3 | -3 | 71* | -22 | -1
C/C(CC(=O)NC12CC3CC(CC(C3)C1)C2)=N\NC(=O)c1cnccn1 | -8 | -13 | -13 | 13 | 1
O=C(Nc1ccc2oc(-c3ccncc3)nc2c1)c1cccs1 | 4 | 22 | -2 | 10 | 0
Cc1c(-n2c(O)c(C3=c4ccccc4=NC3=O)sc2=S)c(=O)n(-c2ccccc2)n1C | 40 | 53* | 32 | 16 | -1
CCOC(=O)c1ccc(N2NC(=O)/C(=C/c3ccc(OC(=O)c4ccco4)c(OC)c3)C2=O)cc1 | 2 | 56* | -43 | 20 | 9
OCC[C@H]1C[C@@H](O)[C@H](O)[C@@]2(Cc3ccccc3CCO2)O1 | nt | nt | nt | 8 | nt
